Results published in PubChem BioAssay (NCI).
Values joined by “and” are separate entries in the source; they are usually repeats but may differ in a detail not shown here. Equal entries are not always repeated. This is part of a sample that, as a whole, favours compounds with a hit. Of some 83,000 tested, about 20% had one in any assay.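 Note: values are percent growth. 100 is the growth of untreated cells, values between 100 and 0 indicate rising inhibition; between -100 and 0 indicates cell death.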 Active and inactive are the calls of the source. How the source made its calls: active means growth percent below 10; inactive means the rest.

What was measured:
Assay in all cases: NCI-60 one-dose screen, 48 h (100 = growth as untreated, 0 = no growth, -100 = all killed)
NCI-H23 lung = conditions: 10 µM unless noted
NCI-H226 lung = conditions: 10 µM unless noted
NCI-H322M lung = conditions: 10 µM unless noted
HOP-62 NSCLC = conditions: 10 µM unless noted
NCI-H460 lung = conditions: 10 µM unless noted
HOP-92 NSCLC = conditions: 10 µM
NCI-H522 lung = conditions: 10 µM
A549/ATCC NSCLC = conditions: 10 µM unless noted
786-0 renal = conditions: 10 µM unless noted
COLO 205 colon = conditions: 10 µM unless noted
DU-145 prostate = conditions: 10 µM unless noted
K-562 leukemia = conditions: 10 µM unless noted
MALME-3M melanoma = conditions: 10 µM unless noted
MDA-MB-231 breast = conditions: 10 µM unless noted
RXF 393 renal = conditions: 10 µM unless noted
SF-268 CNS = conditions: 10 µM unless noted
SF-295 CNS = conditions: 10 µM unless noted
SF-539 CNS = conditions: 10 µM unless noted
UACC-257 melanoma = conditions: 10 µM unless noted
M14 melanoma = conditions: 10 µM unless noted

Measured: growth

c1ccc2c(c1)OC1OC2Oc2ccccc21
inactive: NCI-H23 lung 98.3% | NCI-H226 lung 94.3% | NCI-H322M lung 104% | HOP-62 NSCLC 98.8% | NCI-H460 lung 99.4% | HOP-92 NSCLC 101% | NCI-H522 lung 87% | A549/ATCC NSCLC 96.9% | 786-0 renal 100% | COLO 205 colon 107% | DU-145 prostate 113% | K-562 leukemia 96.1% | MALME-3M melanoma 113% | MDA-MB-231 breast 114% | RXF 393 renal 97.1% | SF-268 CNS 99.3% | SF-295 CNS 115% | SF-539 CNS 106% | UACC-257 melanoma 101%

CC1CCC(C(C)C)C(NNC(N)=O)C1 (centres undefined)
inactive: NCI-H23 lung 106% | NCI-H226 lung 102% | NCI-H322M lung 102% | HOP-62 NSCLC 100% | NCI-H460 lung 104% | HOP-92 NSCLC 91.5% | NCI-H522 lung 94.9% | A549/ATCC NSCLC 89.7% | 786-0 renal 106% | COLO 205 colon 110% | DU-145 prostate 106% | K-562 leukemia 101% | MALME-3M melanoma 110% | MDA-MB-231 breast 97.5% | RXF 393 renal 101% | SF-268 CNS 106% | SF-295 CNS 103% | SF-539 CNS 110% | UACC-257 melanoma 87.3% | M14 melanoma 106%

CC(=O)OCC1OC(OC(C)=O)C(OC(C)=O)C(OC(C)=O)C1OC(C)=O (centres undefined)
inactive: NCI-H23 lung 107% and 95.6% | NCI-H226 lung 94.9% and 99.6% | NCI-H322M lung 111% and 101% | HOP-62 NSCLC 83.4% | NCI-H460 lung 112% and 104% | HOP-92 NSCLC 102% and 98.9% | NCI-H522 lung 103% | A549/ATCC NSCLC 103% and 96.6% | 786-0 renal 102% and 106% | COLO 205 colon 104% and 107% | DU-145 prostate 107% and 102% | K-562 leukemia 111% and 95.9% | MALME-3M melanoma 99.8% | MDA-MB-231 breast 124% and 109% | RXF 393 renal 102% and 106% | SF-268 CNS 108% and 99% | SF-295 CNS 98.2% | SF-539 CNS 99.6% and 103% | UACC-257 melanoma 95.4% and 101% | M14 melanoma 99.6% and 103%

Cc1ccc(=O)[nH]n1
inactive: NCI-H23 lung 97.8% and 98.7% | NCI-H226 lung 102% and 100% | NCI-H322M lung 104% and 103% | HOP-62 NSCLC 110% and 91.9% | NCI-H460 lung 105% and 107% | HOP-92 NSCLC 85.1% | NCI-H522 lung 108% and 96.2% | A549/ATCC NSCLC 102% and 91.4% | 786-0 renal 111% | COLO 205 colon 111% and 115% | DU-145 prostate 101% and 116% | K-562 leukemia 99.7% and 97.2% | MALME-3M melanoma 112% and 106% | MDA-MB-231 breast 118% | RXF 393 renal 105% | SF-268 CNS 99.4% and 103% | SF-295 CNS 113% and 101% | SF-539 CNS 110% and 109% | UACC-257 melanoma 101% and 94.1% | M14 melanoma 111% and 110%

COc1cc(C(O)C2C(=O)OCC2C2(c3ccc4c(c3)OCO4)SCCCS2)cc(OC)c1OC (centres undefined)
inactive: NCI-H23 lung 93.8% | NCI-H226 lung 100% | NCI-H322M lung 104% | HOP-62 NSCLC 101% | NCI-H460 lung 107% | HOP-92 NSCLC 77.8% | NCI-H522 lung 86.5% | A549/ATCC NSCLC 97.1% | 786-0 renal 103% | COLO 205 colon 94.2% | DU-145 prostate 103% | K-562 leukemia 97.7% | MALME-3M melanoma 91.1% | MDA-MB-231 breast 95.3% | RXF 393 renal 101% | SF-268 CNS 94.3% | SF-295 CNS 92.9% | SF-539 CNS 102% | UACC-257 melanoma 104% | M14 melanoma 96.8%

COc1ccc(C(=O)CC(c2ccccc2)C(C#N)c2ccccc2)cc1 (centres undefined)
inactive: NCI-H23 lung 88.4% | NCI-H226 lung 81.1% | NCI-H322M lung 103% | HOP-62 NSCLC 98.3% | NCI-H460 lung 92.8% | HOP-92 NSCLC 67.8% | NCI-H522 lung 69.5% | A549/ATCC NSCLC 74.2% | 786-0 renal 90% | COLO 205 colon 110% | DU-145 prostate 92.2% | K-562 leukemia 80.7% | MALME-3M melanoma 97.2% | MDA-MB-231 breast 81% | RXF 393 renal 99.5% | SF-268 CNS 86.3% | SF-295 CNS 96.3% | SF-539 CNS 97.7% | UACC-257 melanoma 87.7% | M14 melanoma 88%

CCN(CCNS(C)(=O)=O)c1ccc(N)c(C)c1
active: NCI-H522 lung -70.5%
inactive: NCI-H23 lung 99.2% and 85.9% | NCI-H226 lung 92.9% and 82.7% | NCI-H322M lung 95.1% and 120% | HOP-62 NSCLC 106% and 111% | NCI-H460 lung 107% and 99.7% | HOP-92 NSCLC 84.4% | A549/ATCC NSCLC 109% | 786-0 renal 89% and 95.7% | COLO 205 colon 69.6% and 107% | DU-145 prostate 70.4% and 123% | K-562 leukemia 27.9% and 95.5% | MALME-3M melanoma 93.6% and 119% | MDA-MB-231 breast 109% and 97.4% | RXF 393 renal 72.4% and 78.3% | SF-268 CNS 93.3% and 94.9% | SF-295 CNS 103% and 116% | SF-539 CNS 113% and 105% | UACC-257 melanoma 89.7% | M14 melanoma 108% and 98.6%

O=C1C=C(Nc2ccccc2)c2ccccc2C1=O
inactive: NCI-H23 lung 23% and 66.1% | NCI-H226 lung 66.4% and 83.4% | NCI-H322M lung 88.3% and 98.1% | HOP-62 NSCLC 19.1% and 123% | NCI-H460 lung 14.5% and 93.2% | HOP-92 NSCLC 89.7% | NCI-H522 lung 76.8% and 86.6% | 786-0 renal 99.8% and 99.3% | COLO 205 colon 108% and 91.9% | DU-145 prostate 21.2% and 97.3% | K-562 leukemia 54.7% and 98.7% | MALME-3M melanoma 70.1% and 71% | MDA-MB-231 breast 69.1% and 59.7% | RXF 393 renal 96.7% | SF-268 CNS 80.3% and 92.8% | SF-295 CNS 61.1% and 105% | SF-539 CNS 44.4% and 105% | UACC-257 melanoma 88.7% and 97.9% | M14 melanoma 47% and 107%
6.95% (active) and 93.7% (inactive): A549/ATCC NSCLC

CCCCOc1ccc(Nc2cc(Cl)ccc2C(=O)O)cn1
inactive: NCI-H23 lung 103% and 92.9% | NCI-H226 lung 109% and 97.5% | NCI-H322M lung 110% and 105% | HOP-62 NSCLC 88.4% and 90% | NCI-H460 lung 104% and 99% | HOP-92 NSCLC 74.8% | NCI-H522 lung 46.4% and 98.2% | A549/ATCC NSCLC 96.5% and 98.1% | 786-0 renal 92% | COLO 205 colon 119% and 103% | DU-145 prostate 120% and 121% | K-562 leukemia 107% and 108% | MALME-3M melanoma 140% and 121% | MDA-MB-231 breast 113% and 111% | RXF 393 renal 130% and 104% | SF-268 CNS 111% and 107% | SF-295 CNS 108% and 109% | SF-539 CNS 99.1% and 97.7% | UACC-257 melanoma 111% and 98.2% | M14 melanoma 101% and 107%

CN1CNC(=O)NC1
inactive: NCI-H23 lung 106% and 99.9% | NCI-H226 lung 98.4% and 86.1% | NCI-H322M lung 120% and 92.3% | HOP-62 NSCLC 108% and 103% | NCI-H460 lung 103% and 108% | HOP-92 NSCLC 94.1% and 95.6% | NCI-H522 lung 91.2% and 90% | A549/ATCC NSCLC 110% and 93.8% | 786-0 renal 108% and 112% | COLO 205 colon 110% and 121% | DU-145 prostate 118% and 106% | K-562 leukemia 112% and 86% | MALME-3M melanoma 120% and 96% | MDA-MB-231 breast 119% and 102% | RXF 393 renal 102% and 106% | SF-268 CNS 111% and 103% | SF-295 CNS 96.5% and 104% | SF-539 CNS 111% and 98.4% | UACC-257 melanoma 111% and 86.9% | M14 melanoma 97.2% and 106%
